# Test results taken from PubChem BioAssay (NCATS).
# Records with an inconclusive call do not appear. Entries that show only a call come without a potency. Calls of active or inactive are those of the source. Calls follow the shape of the dose curve; as a rule, active = well fitted curve in the direction sought with a large enough effect; inconclusive = small, poorly fitted or top-dose-only effect, or another doubt; inactive = no such curve, though single readings can be large; an effect the other way counts as inactive or inconclusive.
# Assays:
# [1] = Primary qHTS for inhibitors of La Crosse Virus (LACV) - induced cell death in SH-SY5Y cells (AID 1508616);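 also: top concentration of the series differs between compounds; higher means more rescue of cells from virus-induced death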
# Method in brief: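 Luminescent ATP readout (ATPLite 1step, 5 min room temperature) measured rescue from LACV-induced death after 6 days of infection at 0.01 MOI; normalized to infected DMSO wells and uninfected DMSO wells.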
# [2] = biological target: Calcium and integrin-binding protein 1 (Homo sapiens) (UniProt Q99828); assay: Validation qHTS for Identification of Calcium Integrin Binding protein 1 (CIB1) Competitor (AID 1508618)
# Method in brief: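 CIB1-GST (1 uM final) incubated 15 min at room temperature with compounds (up to 114 uM), then FITC-labelled alphaIIb peptide (100 nM) added. FP read (Ex 480/Em 540) after 15 min, pH 7.4 buffer containing 5 mM CaCl2.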
# Papain (Carica papaya) = Papain (Carica papaya) (UniProt P00784); assay: Primary qHTS assay for inhibitors of the protease papain (AID 1645873);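 also: papain turnover of Z-FR-AMC read as the AMC fluorescence gain over 10 min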; also: potency is read from the fitted curve at half-maximal effect
# [3] = Primary qHTS for small molecule stabilizers of the endoplasmic reticulum resident proteome: Secreted ER Calcium Modulated Protein (SERCaMP) assay (AID 1508630)
# Method in brief: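 GLuc-SERCaMP-expressing SH-SY5Y cells, pretreated 16 h with compound, are challenged with thapsigargin to empty ER calcium stores; after 4 h, coelenterazine is added directly to the medium and luminescence is imaged.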
# Chain of Calcium and integrin-binding protein 1 (Homo sapiens) (Q99828 whole entry, looked up): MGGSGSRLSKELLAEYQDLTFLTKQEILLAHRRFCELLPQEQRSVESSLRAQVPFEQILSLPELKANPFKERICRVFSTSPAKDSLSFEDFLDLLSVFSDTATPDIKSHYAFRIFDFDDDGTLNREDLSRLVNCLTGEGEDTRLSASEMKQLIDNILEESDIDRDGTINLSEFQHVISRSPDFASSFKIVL
# Chain of Papain (Carica papaya) (P00784 whole entry, looked up): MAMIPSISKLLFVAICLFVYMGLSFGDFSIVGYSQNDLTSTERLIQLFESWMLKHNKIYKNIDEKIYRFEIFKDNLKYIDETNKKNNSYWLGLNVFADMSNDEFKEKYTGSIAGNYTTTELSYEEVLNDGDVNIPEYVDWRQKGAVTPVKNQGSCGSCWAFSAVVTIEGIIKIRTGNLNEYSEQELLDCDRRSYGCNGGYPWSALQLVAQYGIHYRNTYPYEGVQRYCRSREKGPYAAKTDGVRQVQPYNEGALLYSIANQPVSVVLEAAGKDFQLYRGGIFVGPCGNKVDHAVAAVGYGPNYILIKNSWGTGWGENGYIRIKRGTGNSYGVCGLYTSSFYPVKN
Structure (SMILES),Potency [1],Potency [2],Potency (Papain (Carica papaya)),Potency [3]
CC(=O)C(C)=O,inactive,inactive,inactive,–
COC(=O)C1=C(C)NC(C)=C([N+](=O)[O-])C1c1ccccc1C(F)(F)F (stereo not given),inactive,inactive,inactive,inactive
O=C(O)C1=CC(=C(c2ccc(O)c(C(=O)O)c2)c2ccc(O)c(C(=O)O)c2)C=CC1=O,–,–,7.94 µM (active),–
CC(C)C[C@H](NC(=O)[C@H](O)[C@H](N)Cc1ccccc1)C(=O)O,inactive,inactive,inactive,inactive
CCCn1c(=O)c(C)cn2nc(N)nc12,inactive,inactive,28.2 µM (active),inactive
N[C@@H](Cc1ccc(F)cc1)C(=O)O,inactive,inactive,inactive,inactive
